Bioassay records from PubChem BioAssay.
Most compounds without a hit are left out; they make up all but 2.8% or so of the library.
MITF TRPM1 inh: MITF TRPM1 promoter inhibition in SK-MEL-5 cells | SK-MEL-5 TRPM1 promoter luciferase, 24 h | AID 488899 | inhibition, % at 12.5 µM | 330,000 compounds, 0.83% hits;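 active = mean inhibition across replicates of 60% or more, whatever share of single replicates reaches that level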
EBV LMP1 NFkB: reduces LMP1-driven NF-kappaB luciferase signal. LMP1-induced NF-kappaB luciferase reporter cells, luminescence. inhibition, % at 12.5 µM. 350,000 compounds, 0.69% hits. AID 504558; in the data active = inhibition above about 41%;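 also: 0% = neutral control wells and 100% = reference inhibitor control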
Peg3 prom inh: inhibitors of Peg3 promoter; HeLa PEG-Prom luciferase reporter, luminescence, overnight; 360,000 compounds, 1.7% hits; AID 588405; inhibition, % at 20 µM;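 active = inhibition of at least 50% at 20 µM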
HIF-2a inh: blocks HIF-2a reporter activity; inhibition, % at 18.8 µM; AID 624352; 360,000 compounds, 0.72% hits; 786-0 RCC cells HIF-2a reporter, luciferase luminescence, overnight;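 active = inhibition of the luminescence signal of 40% or more relative to plate controls, in a single-dose primary screen at 18.75 µM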
Shn3 3UTR inh: inhibitors of Schnurri-3 3'UTR reporter in osteoblasts. Clone20 osteoblast Shn3 3'UTR firefly luciferase, 24 h. inhibition, % at 12.5 µM. 360,000 compounds, 0.52% hits;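 active = mean inhibition of at least 75% with every replicate also reaching 75%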;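 also: 0% = median of neutral control wells and 100% = pilot-screen positive control compound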
PAX8 reporter: lowers PAX8-driven luciferase in RMG-I cells | 360,000 compounds, 1.2% hits | AID 652154 | inhibition, % at 12.6 µM | RMG-I TPO-luciferase reporter, SteadyGlo, 24 h;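 active = mean replicate inhibition at least 60% with every replicate also reaching 60%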;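 also: luciferase light reporting Pax8 driven TPO promoter activity; plate controls were median of neutral control wells for no effect and mitoxantrone controls for full effect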
Mdm2 MdmX conf: confirmation of inhibitors of human Mdm2/MdmX interaction, set 2; 740 compounds, 99% hits; AID 504601; shares compounds with HIF-2a inh; SaOS-2 split-luciferase Mdm2/MdmX complementation, luminescence; inhibition, % at 8 µM;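 active = mean inhibition of the luminescence signal across two replicates at or above 26 percent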
Target sequence (O15151 whole entry, looked up): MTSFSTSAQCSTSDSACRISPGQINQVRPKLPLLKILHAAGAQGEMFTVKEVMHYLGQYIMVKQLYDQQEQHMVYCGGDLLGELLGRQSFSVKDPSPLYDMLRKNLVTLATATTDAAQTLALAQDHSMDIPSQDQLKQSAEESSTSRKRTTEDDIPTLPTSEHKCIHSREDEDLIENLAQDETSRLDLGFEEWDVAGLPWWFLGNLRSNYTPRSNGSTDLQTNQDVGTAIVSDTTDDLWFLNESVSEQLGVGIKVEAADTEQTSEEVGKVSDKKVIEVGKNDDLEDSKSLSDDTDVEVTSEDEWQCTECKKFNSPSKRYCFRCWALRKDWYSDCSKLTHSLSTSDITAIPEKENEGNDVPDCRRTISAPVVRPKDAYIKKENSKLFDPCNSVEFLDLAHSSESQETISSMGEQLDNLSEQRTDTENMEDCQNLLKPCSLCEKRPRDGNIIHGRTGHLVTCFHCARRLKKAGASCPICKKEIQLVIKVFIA
Target sequence (Q00987 whole entry, looked up): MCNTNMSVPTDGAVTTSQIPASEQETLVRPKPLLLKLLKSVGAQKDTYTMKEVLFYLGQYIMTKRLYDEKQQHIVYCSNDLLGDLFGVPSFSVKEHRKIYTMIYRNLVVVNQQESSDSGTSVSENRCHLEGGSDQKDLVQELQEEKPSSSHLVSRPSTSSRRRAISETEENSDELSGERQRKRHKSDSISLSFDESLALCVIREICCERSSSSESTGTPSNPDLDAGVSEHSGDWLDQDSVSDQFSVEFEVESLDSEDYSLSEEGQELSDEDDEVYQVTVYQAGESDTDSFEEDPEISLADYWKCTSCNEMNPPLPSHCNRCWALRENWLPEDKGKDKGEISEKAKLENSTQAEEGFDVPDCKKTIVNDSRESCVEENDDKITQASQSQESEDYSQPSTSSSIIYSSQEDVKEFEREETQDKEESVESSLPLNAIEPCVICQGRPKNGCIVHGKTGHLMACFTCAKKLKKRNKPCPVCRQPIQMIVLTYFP
HIF-2a inh conf: HIF-2a inhibition, single concentration confirmation. inhibition, % at 18.8 µM. 1,800 compounds, 56% hits. 786-0 RCC cells, HIF-2a luciferase reporter luminescence, overnight. shares compounds with HIF-2a inh;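 active = mean inhibition across four replicates of at least 40 percent at the single tested concentration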
HIF-1a counter: HIF-1a inhibition counter-screen for HIF-2a hits. shares compounds with HIF-2a inh. MiaPaCa-2 HIF-1a luciferase reporter, desferoxamine, overnight. inhibition, % at 18.8 µM. 1,800 compounds, 72% hits. AID 651589;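 active = mean inhibition of the reporter signal across four replicates at the single tested dose of 50% or more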
* = called active by the depositor; ? = inconclusive; . = not tested or not shown.

SMILES | MITF TRPM1 inh | EBV LMP1 NFkB | Peg3 prom inh | HIF-2a inh | Shn3 3UTR inh | PAX8 reporter | HIF-2a inh conf | HIF-1a counter | others
CC(C)CC#Cc1cnc2c(c1)C(=O)N([C@H](C)CO)C[C@H](C)[C@@H](CN(C)C(=O)C1CCCCC1)O2 | . | . | . | . | . | 7 | . | .
O=C(O)c1c(NC(=O)N2CCOCC2)sc2c1CCCC2 | -2 | -7 | -28 | 55* | -26 | -15 | -12 | 1
COc1cccc2c(N/N=C/c3ccc(O)c(O)c3)cc(C)nc12 | -23 | -10 | -93 | -77 | -25 | -55 | . | .
CCN1CCN(Cc2ccc(NC(=O)c3ccc(C)c(NC(=O)C[C@@H]4NC(=O)[C@H](Cc5ccccc5)NC4=O)c3)cc2C(F)(F)F)CC1 | 6 | 40 | 10 | -8 | -3 | 4 | . | .
COc1ccc2c3c(n(C)c2c1)[C@@H](CO)N(C(=O)C1CC1)CC31CCN(Cc2cccc(F)c2)CC1 | . | . | . | . | . | 35 | . | .
O=C1c2ccccc2C(=O)c2c1oc(C(F)(F)F)c2C(=O)c1ccccc1 | 103* | 68* | 94* | 23 | 91* | . | . | . | Mdm2 MdmX conf=94*
COCCn1c(C)cc(C2=NNC(=Nc3ccccc3F)SC2)c1C | 67* | 64* | 6 | 78* | 67 | . | 34 | 71* | Mdm2 MdmX conf=80*
Cc1ccc(N(NC(=O)C(O)(c2ccccc2)c2ccccc2)C(=O)CCl)cc1 | 29 | -4 | 103* | 50* | 3 | 107* | 32 | 99* | Mdm2 MdmX conf=102*
COc1ccc(CNC(=O)CCc2c(C)nc3cc(-c4ccccc4OC)nn3c2C)cc1 | 8 | -7 | -1 | 49* | 11 | 15 | 58* | 31
COC(=O)CSc1nnc(-c2sc3ccccc3c2Cl)o1 | -3 | 4 | 8 | 90* | . | . | 95* | 69*
COc1ccc(S(=O)(=O)N(C)C[C@@H]2Oc3ccc(N(C)C)cc3C(=O)N([C@@H](C)CO)C[C@@H]2C)cc1 | . | . | . | . | . | 4 | . | .
COc1ccc2cc(CCNC(=O)c3ccc4c(c3)OCO4)c(=O)[nH]c2c1 | 25 | 16 | 11 | 38* | -2 | 40 | -12 | 3
O=C(O)C[C@@H]1C[C@@H]2c3cc(NC(=O)c4ccc5c(c4)OCO5)ccc3O[C@@H]2[C@@H](CO)O1 | . | . | . | . | . | 1 | . | .
CCN(CC)c1ccc(/C=N/NC(=O)c2ccc3nc[nH]c3c2)c(O)c1 | 58 | 53* | 21 | -35 | 92* | . | . | . | Mdm2 MdmX conf=82*
Cc1ccc(Nc2nc(N)nc(CCl)n2)c(C)c1 | -14 | 33 | 41 | -95 | -109 | 106* | . | . | Mdm2 MdmX conf=103*
CN(C)CCCN(C(=O)c1cc2cc([N+](=O)[O-])ccc2s1)c1nc2cc3c(cc2s1)OCCO3 | 87* | -81 | 101* | 76* | 66 | . | 29 | 104*
COc1cc(C(=O)/C=C/c2cccnc2)ccc1O | 7 | 10 | -63 | -28 | -41 | 23 | . | .
CCCCCCCCCCCCCCCC[N+](C)(C)CCl | -3 | 0 | 100* | 54* | 83 | 106* | 39 | 75*
CCCn1ncc(CN2CCC(CO)(CC3CCCCO3)CC2)c1C (stereo not given) | -3 | -6 | -3 | 40* | -1 | -5 | 5 | 4
CN(C)CC(=O)Nc1ccc2c(c1)[C@H]1C[C@@H](CC(=O)NC3CCCCC3)O[C@H](CO)[C@H]1O2 | . | . | . | . | . | -8 | . | .
Cc1ccc(C)c(CN2C(=O)c3ccccc3S(=O)c3ccc(C(=O)N4CCN(c5ccccn5)CC4)cc32)c1 (stereo not given) | 10 | 31 | 34 | 8 | 22 | ? | . | . | Mdm2 MdmX conf=101*
CS(=O)(=O)c1ncc(Cl)c(C(=O)Nc2ccc3ccccc3c2)n1 | 104* | 27 | 106* | 95* | 96* | 89* | 97* | 91*
